Records with an inconclusive call do not appear. The source made the active and inactive calls. Calls follow the shape of the dose curve; as a rule, active = well fitted curve in the direction sought with a large enough effect; inconclusive = small, poorly fitted or top-dose-only effect, or another doubt; inactive = no such curve, though single readings can be large or run the other way.
Each molecule was assayed against Polyunsaturated fatty acid lipoxygenase ALOX15 (Homo sapiens) (UniProt P16050) (assay: Counterscreen qHTS for inhibitors of human arachidonate 12S-lipoxygenase (ALOX12): ALOX15 Assay). Details: purified ALOX15 enzyme activity; series mostly up to 110 µM.
Chain of Polyunsaturated fatty acid lipoxygenase ALOX15 (Homo sapiens) (P16050 whole entry, looked up): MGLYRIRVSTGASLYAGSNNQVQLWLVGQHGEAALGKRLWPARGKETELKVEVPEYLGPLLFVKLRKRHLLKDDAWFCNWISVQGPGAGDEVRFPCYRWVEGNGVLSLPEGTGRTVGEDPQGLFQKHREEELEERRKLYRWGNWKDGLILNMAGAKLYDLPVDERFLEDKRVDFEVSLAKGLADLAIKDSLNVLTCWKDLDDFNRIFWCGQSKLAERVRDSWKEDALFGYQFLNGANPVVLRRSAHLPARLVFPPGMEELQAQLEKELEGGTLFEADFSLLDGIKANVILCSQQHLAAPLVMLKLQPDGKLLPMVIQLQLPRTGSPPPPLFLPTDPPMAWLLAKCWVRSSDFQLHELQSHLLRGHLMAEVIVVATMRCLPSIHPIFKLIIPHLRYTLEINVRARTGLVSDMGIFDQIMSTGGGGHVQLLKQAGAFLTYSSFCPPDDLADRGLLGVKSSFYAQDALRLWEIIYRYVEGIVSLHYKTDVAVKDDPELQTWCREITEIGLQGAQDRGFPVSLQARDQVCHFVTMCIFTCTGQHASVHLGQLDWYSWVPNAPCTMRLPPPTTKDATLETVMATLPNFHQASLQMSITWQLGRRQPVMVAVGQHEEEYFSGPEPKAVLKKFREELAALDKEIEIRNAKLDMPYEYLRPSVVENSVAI
Procedure, shortened: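 Purified human ALOX15 (15hLO-1) at 40 nM in 25 mM HEPES, 0.01% Triton X-100, pH 7.5, preincubated with compound 15 min at RT. Then 50 uM arachidonic acid for 30 min; hydroperoxide detected by Fe-xylenol orange as the 573/405 nm absorbance ratio.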

Structure (SMILES)	outcome
O=C1NCc2ccccc2CC12CCN(Cc1ccc(O)cc1)CC2	inactive
O=C(c1cc(C2CC2)nc2c1c(C1CCCN1)nn2-c1ccccc1)N1CCC(F)CC1 (stereo not drawn)	inactive
O=C1NCc2ccccc2CC12CCCN2Cc1ccccc1Cl (stereo not drawn)	inactive
CC(=O)N1CCn2cc(C(=O)N3CCOCC3)nc2C1	inactive
CC(C)c1nc2c(c(-c3ccc(Cl)cc3)n1)CCN(CC1CCCCC1)CC2	inactive
FC(F)(F)c1cccc(C2=NOC3(CCN(Cc4ccccc4)C3)C2)c1 (stereo not drawn)	inactive
O=C(C1CCCC1)N1Cc2ccccc2CC2(CCN(Cc3cccnc3)C2)C1 (stereo not drawn)	inactive
CCc1nc2c(c(-c3ccc(OC)cc3)n1)CN([S+](=O)([O-])c1c(C)noc1C)CC2	inactive
NCc1cccc(-c2ccc(F)cc2F)c1	inactive
CCNc1ncnc2c1CN(C1CCCNCC1)C(=O)CN2C (stereo not drawn)	inactive
C/C(=C\c1ccccc1)CN1CCCC12Cc1ccccc1CNC2=O (stereo not drawn)	inactive
COc1cccc([S+](=O)([O-])N2CCn3c(nn(-c4cccc(Cl)c4)c3=O)C2)c1	inactive
O=C(O)CCCC(=O)N1Cc2ccccc2CC2(CCCN(Cc3ccccn3)C2)C1 (stereo not drawn)	inactive
O=C1NCc2ccccc2CC12CCN(Cc1ccccc1Cl)C2 (stereo not drawn)	inactive
COc1ccc(-c2nc(C3CC3)nc3c2CCN(Cc2ccc(C#N)cc2)CC3)cc1	inactive
NC(Cc1ccccc1)C(=O)N1CCC2(CC1)CN(C(=O)c1ccc(Cl)cc1)CCO2 (stereo not drawn)	inactive
CCc1ccc(S(=O)(=O)c2nnn3c2nc(NCc2ccc(F)cc2)c2ccccc23)cc1	inactive
O=C1NCc2ccccc2CC12CCN(Cc1ccccc1OC(F)(F)F)C2 (stereo not drawn)	inactive
CC(CO)Nc1ncnc2c1CN(C1CCCNCC1)C(=O)CN2C (stereo not drawn)	inactive

Structure (SMILES)	outcome
Cc1ccc(CN2CC3ON=C(C(=O)O)C3C2)cc1 (stereo not drawn)	inactive
COC[C@@H]1CCCN1c1ncnc2c1CN(C1CCCNCC1)C(=O)CN2C (stereo partly drawn)	inactive
CNC(C)c1ccc(Oc2ccccc2)cc1 (stereo not drawn)	inactive
O=C(NC1CC1)c1cc(-c2ccccc2C(F)(F)F)nc2onc(C3CCNC3)c12 (stereo not drawn)	inactive
O=C(O)CCCC(=O)N1Cc2ccccc2CC2(CCCCN2CCc2ccccc2)C1 (stereo not drawn)	inactive
COc1ccc(CNc2ncnc3c2CN(C2CCNCC2)C(=O)CN3C)cc1OC	inactive
CN(C)C(=O)N1CCCC(c2nnc3n2CCNC3)C1 (stereo not drawn)	inactive
COCCCNc1nc2c(S(=O)(=O)c3c(C)cc(C)cc3C)nnn2c2ccccc12	inactive
COc1ccc(CN2CCC3(CC(c4cccc(C(F)(F)F)c4)=NO3)C2)cc1 (stereo not drawn)	inactive
CN1CC(=O)N(C2CCNCC2)Cc2c(NC3CCCCC3)ncnc21	inactive
CN1CC(=O)N(C2CCNC2)Cc2c(NCC3(O)CCCCC3)ncnc21 (stereo not drawn)	inactive
Cn1nc(C2CCCNC2)c2c(C(=O)NCC(F)(F)F)cc(C3CC3)nc21 (stereo not drawn)	inactive
O=C(N1CCCC1)N1CCN(c2ccc(Cl)nn2)C(=O)C1	inactive
CCc1ccc(CN2CCC3(CC2)Cc2ccccc2CNC3=O)s1	inactive
CNC(=O)c1cnn2c1CN(C(=O)c1ccccc1)CC2	inactive
Cc1cc(C(=O)N2CCC(F)CC2)c2c(C3CCCN3)noc2n1 (stereo not drawn)	inactive
CCC(=O)N1Cc2ccccc2CC2(CCN(CC3CCNCC3)CC2)C1	inactive
O=C1NCc2ccccc2CC12CCCN(CCCc1ccccc1)C2 (stereo not drawn)	inactive
O=C1NCc2ccccc2CC12CCN(Cc1ccc(F)cc1F)CC2	inactive

Reference: PubChem BioAssay AID1671192 (National Center for Advancing Translational Sciences (NCATS), 2021)
